This is one part of a sample in which hits are shown more often than they occur.
Cruzain Triton = inhibitors of Trypanosoma cruzi cruzain with detergent. P25779. purified cruzain, Z-FR-AMC fluorescence, 0.01% Triton. Potency, µM, actives largely listed as inhibitors. 200,000 compounds, 0.43% hits; further: nearly all actives have a fitted effect of over 40% in size
Target sequence (P25779 123-467 limits assumed): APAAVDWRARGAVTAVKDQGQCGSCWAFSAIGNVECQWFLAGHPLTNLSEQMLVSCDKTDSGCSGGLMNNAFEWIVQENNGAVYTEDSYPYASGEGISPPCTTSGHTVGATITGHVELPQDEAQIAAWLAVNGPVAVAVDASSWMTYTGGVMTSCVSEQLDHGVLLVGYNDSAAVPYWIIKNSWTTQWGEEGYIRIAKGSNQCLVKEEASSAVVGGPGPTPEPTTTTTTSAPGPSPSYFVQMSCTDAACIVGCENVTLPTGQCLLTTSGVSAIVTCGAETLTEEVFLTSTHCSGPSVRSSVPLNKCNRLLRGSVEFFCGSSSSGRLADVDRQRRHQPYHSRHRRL
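In this qHTS format, compounds are incubated with 1.5 nM cruzain for 15 min at room temperature before 2 uM Z-FR-AMC is added. Release of AMC is followed at 360/450 nm, and progress is taken as the 60 s fluorescence difference.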
NS1 function inh = inhibitors of influenza NS1 protein function; Potency, µM (titrated, usually from 46.1 µM); 270,000 compounds, 0.4% hits; calls by dose curve; further: actives are rising curves; nearly all actives have a fitted effect of over 50% in size
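Read-out: OD600 growth recovery of NS1-expressing budding yeast. Cells grown overnight at 30C in -URA glucose medium, washed, resuspended and diluted 1:100 in 2% galactose assay medium, pH 6.0. Same strain lacking NS1 served as positive control.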
Cruzain inh noDet = inhibitors of Trypanosoma cruzi cruzain without detergent; AID 1476; 200,000 compounds, 2.3% hits; purified cruzain, Z-FR-AMC fluorescence, no detergent; Potency, µM, usual class: inhibitors; further: nearly all actives have a fitted effect of over 40% in size
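Detergent-free condition (0.00005% Triton X-100) in acetate buffer pH 5.5 with DTT. 1.5 nM enzyme and compound were pre-mixed 15 min, then 2 uM Z-FR-AMC substrate added; reaction progress from fluorescence change between first and third reads (60 s).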
Of the large screens only hits and unclear results are named; the others gave an inactive call. Unless noted, the call rests on the fitted dose curve; in most records, active means well fitted curve in the direction sought with a large enough effect; inconclusive means small, poorly fitted or top-dose-only effect, or another doubt; inactive means no such curve, though single readings can be large; an effect the other way counts as inactive or inconclusive.

CCNC(=O)c1c(NC(=O)c2nc(S(=O)(=O)CC)ncc2Cl)sc2c1CCCC2	none (no result: NS1 function inh)
COc1ccccc1CCn1c(=O)c(-c2cccs2)nc2cncnc21	none (no result: NS1 function inh)
Cc1cccc(/C=C/C(=O)c2ccc(NC3=NCCCS3)cc2)c1	none
CCN1CCN(C(=O)c2cn(CCOC)c(=O)c3c2c2ccccc2n3C)CC1	none
Cc1ccc(-c2[nH]nc3c2C(c2ccccc2OC(=O)N2CCOCC2)C(C#N)=C(N)O3)cc1 (stereo not given)	Cruzain inh noDet 25µM
COc1ccc(OCC(=O)Nc2nc3ccccc3[nH]2)cc1	none
COc1ccc(-c2csc3nc(-c4cccnc4)nc(N4CCC(C(N)=O)CC4)c23)cc1OC	Cruzain Triton 25.1µM, Cruzain inh noDet inconclusive
CCCC(C(=O)NCc1ccccc1)N(C(=O)Cn1nnc(-c2cccs2)n1)c1ccc2c(c1)OCCO2 (stereo not given)	Cruzain inh noDet 20µM
O=C(OC(C(=O)Nc1ccc([N+](=O)[O-])cc1Br)c1ccccc1)c1ccccc1 (stereo not given)	none (no result: Cruzain Triton, Cruzain inh noDet)
O=C(Nc1cccc(F)c1)C1CCN(S(=O)(=O)c2ccc3[nH]c4c(c3c2)CCCCC4)CC1	Cruzain inh noDet 16µM (no result: NS1 function inh)
O=S(=O)(Nc1cc(Sc2cccc3cccnc23)c(O)c2ccccc12)c1ccccc1	Cruzain inh noDet 3.2µM
Cc1ccc2[nH]c(O)c(N=NC(N)=S)c2c1	none (no result: Cruzain Triton, Cruzain inh noDet)
COc1ccc(/C=N/OC/C(O)=C(\C#N)c2nc3ccccc3[nH]2)cc1	none
CCOC(=O)C1CCN(S(=O)(=O)c2ccc3[nH]c4c(c3c2)CCCC4)CC1	none (no result: Cruzain Triton, Cruzain inh noDet)
Cc1cc(C)cc(OCC(=O)Nc2ccc(N3CCN(S(C)(=O)=O)CC3)cc2)c1	Cruzain inh noDet 16µM
CC(C)c1ccc(S(=O)(=O)c2cn(Cc3ccc(F)cc3)c3cc4c(cc3c2=O)OCO4)cc1	Cruzain inh noDet inconclusive
O=C(c1ccc(CSc2nc3ccncc3n2Cc2ccccc2F)cc1)N1CCCCC1	none (no result: NS1 function inh)
COc1cc(/C=C2\SC(=S)N(Nc3ccccc3)C2=O)ccc1O	none
Cc1c(Cl)sn(-c2ccc(Cl)cc2)c1=O	none (no result: Cruzain Triton, Cruzain inh noDet)
Cc1[nH]c2ccc(C(=O)N3CCN(c4ccccc4F)CC3)cc2c1C	none (no result: NS1 function inh)
CCc1ccc(C(=O)Nc2cccc(-c3nc4cc(C(C)C)ccc4o3)c2)cc1	none (no result: NS1 function inh)
CCc1ccccc1NC(=O)c1ccc2c(c1)nnn2C1CCCC1	none (no result: NS1 function inh)
COc1cc2c(cc1NC(=S)Nc1cccc3ccccc13)oc1ccccc12	Cruzain inh noDet 10µM
Cc1cccc(C(=O)Nc2nnc(SCC(=O)Nc3ccc4c(c3)oc3ccccc34)s2)c1	Cruzain inh noDet 20µM
C=C(C)[C@@H]1CCC2(C(=O)O)CC[C@]3(C)[C@H](CC[C@@H]4[C@@]5(C)CCC(=O)C(C)(C)[C@@H]5CC[C@]43C)[C@@H]12 (stereo not given in full)	Cruzain inh noDet 5.01µM
Fc1ccccc1	none (no result: NS1 function inh)
CCc1noc(-c2ccc(NCc3ccccc3)c([N+](=O)[O-])c2)n1	Cruzain inh noDet inconclusive (no result: NS1 function inh)
COC(=O)c1ccc(/C=N/Nc2nc(-c3ccc(Cl)cc3Cl)cs2)cc1	none (no result: Cruzain Triton, Cruzain inh noDet)
Nc1nc2ccc([N+](=O)[O-])cc2s1	none (no result: NS1 function inh)
O=C(Nc1cc(-c2ccc(Cl)cc2)no1)c1ccc(F)cc1	none (no result: NS1 function inh)
COc1cccc(-c2nc(NC3CC3)c3ccccc3n2)c1	none (no result: NS1 function inh)
COc1cccc(NC(=O)C2CCN(S(=O)(=O)c3ccc4[nH]c5c(c4c3)CCCCC5)CC2)c1	Cruzain inh noDet 20µM (no result: NS1 function inh)
CCc1nnc(NC(=O)Nc2ccc(Cl)cc2)s1	none (no result: Cruzain Triton, Cruzain inh noDet)
COc1ccc(N2C(=O)Cc3cc(OC)c(OC)cc3C2c2ccc(F)cc2)cc1 (stereo not given)	Cruzain inh noDet inconclusive (no result: NS1 function inh)
Cc1cc(NC(=O)c2ccccc2Cl)ccc1NC(=O)c1ccccc1Cl	none (no result: Cruzain Triton, Cruzain inh noDet)
CC(C)[C@]1(O)[C@@H](OC(=O)c2ccc[nH]2)[C@]2(O)[C@@]3(C)C[C@@]4(O)O[C@@]5([C@H](O)[C@@H](C)CC[C@]35O)[C@]2(O)[C@]41C	none
CCOC(=O)/C(C#N)=N/Nc1ccc(S(=O)(=O)N2CCc3ccccc32)cc1	Cruzain inh noDet 25µM
CC(C)C[C@H]1C(=O)N2CCC[C@@H]2[C@@]2(O)O[C@](NC(=O)[C@@H]3C=C4c5cccc6[nH]cc(c56)C[C@@H]4N(C)C3)(C(C)C)C(=O)N12	none (no result: NS1 function inh)
COc1ccc(Cl)cc1NC(=O)c1cn(C2CCCCC2)c(=O)c2c1c1ccccc1n2C	Cruzain inh noDet 10µM (no result: NS1 function inh)
Cc1nn(-c2ccccn2)c2c1C(c1c(F)cccc1Cl)C1=C(N2)c2ccccc2C1=O (stereo not given)	Cruzain inh noDet 25µM
O=C(CN1CCN(Cc2ccc(F)cc2Cl)S1(=O)=O)Nc1ccc(F)cc1	none (no result: NS1 function inh)
Cc1ccc(-n2c(=O)[nH]c3cc(C(=O)NCCc4ccccc4)ccc3c2=O)cc1	Cruzain inh noDet 16µM (no result: NS1 function inh)
O=C(C1CCCC1)N1CCC(CC2CC(c3ccc(Cl)cc3)=NO2)(C(=O)NCC2CCCCC2)CC1 (stereo not given)	none (no result: Cruzain Triton, Cruzain inh noDet)
O=C(CNC(=O)c1ccccc1)OCc1nc2ccccc2s1	Cruzain Triton 25µM, Cruzain inh noDet 13µM
Cc1ccc(NC(=O)c2ccc(OC(=O)C(C)Oc3ccc(Cl)cc3C)cc2)cc1 (stereo not given)	Cruzain inh noDet 7.9µM
Nc1cc(C(=O)N/N=C/c2cccc([N+](=O)[O-])c2)n[nH]c1=O	none (no result: Cruzain Triton, Cruzain inh noDet)
C=C(C)C(=O)/C=C/CCC/C=C/C(=O)OCC	none (no result: NS1 function inh)
O=C(Cn1c(=O)c2cccn2c2ccccc21)NCCc1ccccc1	Cruzain inh noDet 15.8µM
CCOC(=O)CN(Cc1ccccc1)C(C(=O)NC1CCCCC1)c1ccccc1 (stereo not given)	none (no result: NS1 function inh)
Cc1cccc(N(CC(=O)Nc2ccccc2C(F)(F)F)S(=O)(=O)c2ccccc2)c1C	none (no result: NS1 function inh)
CN(C)c1cccc(C(=O)OC(C(=O)Nc2ccc([N+](=O)[O-])cc2Br)c2ccccc2)c1 (stereo not given)	Cruzain inh noDet 16µM
COc1ccc(OC)c(Nc2nc(-c3sc(NC(=O)CC(C)C)nc3C)cs2)c1	none
Cc1cccc(OCCCC(=O)Nc2ccc(N3CCCCC3)cc2)c1C	Cruzain inh noDet 20µM
Cc1cccc(-c2noc(-c3ccc(N4CCN(C)CC4)c([N+](=O)[O-])c3)n2)c1	Cruzain inh noDet inconclusive (no result: NS1 function inh)
O=C(NCc1ccccc1)NC1COc2ccccc2C1 (stereo not given)	none (no result: NS1 function inh)
Cc1ccc2cc(C#N)c(SCC(=O)NNC(=O)Cc3ccccc3)nc2c1	Cruzain inh noDet 10µM
Cc1nc(SCc2ccc(F)cc2)c2oc3ccccc3c2n1	none (no result: Cruzain Triton, Cruzain inh noDet)
COc1ccc(-c2noc(-c3ccc(NC4CCCCC4)c([N+](=O)[O-])c3)n2)cc1OC	none (no result: NS1 function inh)
CN(c1ccc(O)cc1)c1nc(-c2cccs2)cs1	none (no result: Cruzain Triton, Cruzain inh noDet)
CCOC(=O)CSc1nc2cc(OCC)ccc2cc1C#N	none
COC(=O)c1ccc(COC(=O)c2ccc(CS(=O)(=O)c3ccc(C)cc3)cc2)cc1	Cruzain inh noDet 25µM
Cc1cnc(CNc2ncncc2-c2ccccc2C(F)(F)F)cn1	none (no result: NS1 function inh)
N/C(=N\O)c1cn([C@@H]2O[C@@H](CO)[C@H](O)[C@@H]2O)c2ncnc(NO)c12	none
Cc1cccc(C(=O)Nc2ccccc2C(=O)OCC(=O)Nc2ccc(C#N)cc2)c1	Cruzain inh noDet 31.6µM
CCCCCC(=O)Nc1nc(C)c(-c2csc(Nc3ccccc3OCC)n2)s1	Cruzain inh noDet 7.94µM
O=[N+]([O-])c1ccc(OC/C=C2\Oc3ccc([N+](=O)[O-])cc3C2N2CCOCC2)cc1 (stereo not given)	none
Cc1ccc2nc(NC(=O)c3ccc(Cl)s3)sc2c1	Cruzain inh noDet 13µM
CCOc1ccc(C2=Nn3c(nnc3-c3ccccc3)SC2)cc1Cl	Cruzain inh noDet 20µM
